Measured values: PubChem BioAssay (NCI)
Compounds without any hit were thinned out: in the full panel of roughly 83,000, 20% have a hit.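 Compound tested at a single concentration for 48 hours in 96-well plates; a percent growth value below 10 was scored as active.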

Legend:
Assay in all cases: NCI-60 one-dose screen, 48 h (100 = growth as untreated, 0 = no growth, -100 = all killed)
Details in all cases: 10 µM
DU-145 prostate = system: DU-145 prostate
K-562 leukemia = system: K-562 leukemia
MALME-3M melanoma = system: MALME-3M melanoma
MDA-MB-231 breast = system: MDA-MB-231 breast
RXF 393 renal = system: RXF 393 renal
SF-268 CNS = system: SF-268 CNS
SF-295 CNS = system: SF-295 CNS
SF-539 CNS = system: SF-539 CNS
UACC-257 melanoma = system: UACC-257 melanoma
M14 melanoma = system: M14 melanoma

Measured: growth

c1ccc2c(c1)Sc1ccccc1S2
inactive: DU-145 prostate 108% | K-562 leukemia 103% | MALME-3M melanoma 101% | MDA-MB-231 breast 94.1% | RXF 393 renal 99.5% | SF-268 CNS 109% | SF-295 CNS 101% | SF-539 CNS 106% | UACC-257 melanoma 99.9%

C=CCOC(=O)C(=O)OCC=C
inactive: DU-145 prostate 112% | K-562 leukemia 95.1% | MALME-3M melanoma 139% | MDA-MB-231 breast 108% | RXF 393 renal 103% | SF-268 CNS 103% | SF-295 CNS 154% | SF-539 CNS 91.8% | UACC-257 melanoma 102%

O=c1[nH]nc(SC2CCCCC2)c(=O)[nH]1
inactive: DU-145 prostate 114% | K-562 leukemia 84.3% | MALME-3M melanoma 95.7% | MDA-MB-231 breast 102% | RXF 393 renal 129% | SF-268 CNS 98.8% | SF-295 CNS 118% | SF-539 CNS 99% | UACC-257 melanoma 91.2%

N/N=C(/Cc1ccccc1)NNC(N)=S
inactive: DU-145 prostate 106% | K-562 leukemia 103% | MALME-3M melanoma 95.4% | MDA-MB-231 breast 111% | RXF 393 renal 112% | SF-268 CNS 97.4% | SF-295 CNS 105% | SF-539 CNS 98.5% | UACC-257 melanoma 92.3% | M14 melanoma 93.5%

CC1CCC2C(C)(C)C3CC12CC1OC13C (configuration not stated)
inactive: DU-145 prostate 117% | K-562 leukemia 123% | MALME-3M melanoma 107% | MDA-MB-231 breast 110% | RXF 393 renal 98.9% | SF-268 CNS 110% | SF-295 CNS 104% | SF-539 CNS 98.9% | UACC-257 melanoma 113%

Oc1ccccc1O
inactive: DU-145 prostate 106% | K-562 leukemia 112% | MALME-3M melanoma 138% | MDA-MB-231 breast 63.9% | RXF 393 renal 94.4% | SF-268 CNS 87.2% | SF-295 CNS 136% | SF-539 CNS 84.1% | UACC-257 melanoma 87.7%

Cc1cc(N)c(S(=O)(=O)O)c(N)c1
inactive: DU-145 prostate 96.6% | K-562 leukemia 125% | MALME-3M melanoma 118% | MDA-MB-231 breast 103% | RXF 393 renal 112% | SF-268 CNS 109% | SF-295 CNS 96% | SF-539 CNS 96.8% | UACC-257 melanoma 104%

Cc1cc2ccccc2c(O)c1C#N
inactive: DU-145 prostate 120% | K-562 leukemia 92.8% | MALME-3M melanoma 126% | MDA-MB-231 breast 98.9% | RXF 393 renal 118% | SF-268 CNS 103% | SF-295 CNS 116% | SF-539 CNS 110% | UACC-257 melanoma 106%

CCCCNC1(C#N)CCN(Cc2ccccc2)CC1
inactive: DU-145 prostate 135% | K-562 leukemia 114% | MALME-3M melanoma 94.7% | MDA-MB-231 breast 104% | RXF 393 renal 107% | SF-268 CNS 129% | SF-295 CNS 97.2% | SF-539 CNS 99.8% | UACC-257 melanoma 107% | M14 melanoma 76.6%

O=C(O)CCCC(=O)O
inactive: DU-145 prostate 99.8% | K-562 leukemia 120% | MALME-3M melanoma 83.8% | MDA-MB-231 breast 106% | RXF 393 renal 99.5% | SF-268 CNS 94.1% | SF-295 CNS 110% | SF-539 CNS 104% | UACC-257 melanoma 87.9% | M14 melanoma 106%

CC(=O)c1c[nH]c2ccccc12
inactive: DU-145 prostate 124% | K-562 leukemia 103% | MALME-3M melanoma 95.2% | MDA-MB-231 breast 114% | RXF 393 renal 104% | SF-268 CNS 113% | SF-295 CNS 100% | SF-539 CNS 105% | UACC-257 melanoma 104%

Oc1ccccc1-c1nnco1
inactive: DU-145 prostate 99.7% | K-562 leukemia 75.4% | MALME-3M melanoma 96.2% | MDA-MB-231 breast 84.4% | RXF 393 renal 74% | SF-268 CNS 65.4% | SF-295 CNS 112% | SF-539 CNS 89.9% | UACC-257 melanoma 97.3%

CC(=O)OC(OC(C)=O)C1CCCO1 (configuration not stated)
inactive: DU-145 prostate 112% | K-562 leukemia 135% | MALME-3M melanoma 112% | MDA-MB-231 breast 91.8% | RXF 393 renal 115% | SF-268 CNS 97.8% | SF-295 CNS 112% | SF-539 CNS 100% | UACC-257 melanoma 98%

CCOC(=O)c1[nH]c(C)c(C(C)=O)c1C
inactive: DU-145 prostate 93.7% | K-562 leukemia 87.3% | MALME-3M melanoma 95.7% | MDA-MB-231 breast 96.6% | RXF 393 renal 97.3% | SF-268 CNS 93.5% | SF-295 CNS 92.6% | SF-539 CNS 92.6% | UACC-257 melanoma 98.3%

C=C[Si](OC(C)=O)(OC(C)=O)OC(C)=O
inactive: DU-145 prostate 116% | K-562 leukemia 98.7% | MALME-3M melanoma 85.6% | MDA-MB-231 breast 118% | RXF 393 renal 117% | SF-268 CNS 99.4% | SF-295 CNS 96.9% | SF-539 CNS 96.8% | UACC-257 melanoma 105%

OCCN1CCOCC1
inactive: DU-145 prostate 124% | K-562 leukemia 114% | MALME-3M melanoma 114% | MDA-MB-231 breast 113% | RXF 393 renal 119% | SF-268 CNS 117% | SF-295 CNS 110% | SF-539 CNS 111% | UACC-257 melanoma 99.7%
